In the OligoGym collection:

Biological target: FASN
Assay: pooled miR-30 sensor sort-seq; sequence = guide strand
Settings: shRNA
Note: reference of the scale not given here.

Row | Sequence | sensor-assay potency score (higher = more potent)
1 | TAGAGGTGCTGAGCCAGCGGGC | -1.55
2 | TAGCCCACGAGTGTCTCGGGGT | -0.532
3 | TTCAGCTTGCCGGACCGCCGGG | -0.801
4 | TCGAAGAAGAAGGAGAGCCGGT | 0.123
5 | TTGAGCTGAAGCCTGCAGGCAG | -0.315
6 | TTGTTGACATTGTACTCGGCGG | -1.03
7 | AAGAACTCCAGGTTGTCCCTGT | 0.747
8 | TACTTTCCCGTCGCATACCTGG | -1.06
9 | TAGGTGGGGATGCTGAGCCGGG | -1.21
10 | TTCTCTGACACCTCGAAGGCAC | -0.474
11 | TTGGAGAGCAGCACACACCGGA | -0.273
12 | TTCAGGAAGATAGCCATGCCGA | -1.28
13 | TTGAGCTCCTGCAGCAGTGGGG | -0.482
14 | TTTCTCACAGATACGCTCCATG | -0.419
15 | TTCCTCGGAGTGAATCTGGGTT | 0.14

Biological target: FBLIM1
Assay: as above
Settings: shRNA

Row | Sequence | sensor-assay potency score (higher = more potent)
16 | TCGACAGACAGGAGGATCCTGC | -0.78
17 | TTCTGGTAGAAGCTCTGCCCAG | -1.24
18 | TTTCTCAACAGGTTCTGCCGGG | 0.497
19 | TTGAAGAGCTGCATAGGTGCAG | 0.627
20 | TAATAAACCAGTAGACAGGAAA | -1.08
21 | TTCTCAACAGGTTCTGCCGGGG | -0.331
22 | TTTCATGGAAGTTTCTTCCCAT | 0.731
23 | TGAAGAGCTGCATAGGTGCAGC | -0.713
24 | TTTCCTGTAGAAGTCGTCCAGG | -0.297
25 | TAGACAGGAAACTCTGGCCCAG | -0.916
26 | TCTAAGTCTGCAATGAGTGAGG | -0.617
27 | TCTGGTAGAAGCTCTGCCCAGC | -0.202

Biological target: FBXL21
Assay: as above
Settings: shRNA

Row | Sequence | sensor-assay potency score (higher = more potent)
28 | TCAAATTCAAACTTTCTCCAAA | -0.476
29 | TTCTTTGAAGAACGTCTCGAAT | -1.19
30 | TAACAACATTAACTCTAGGGGA | -0.101
31 | AACAACATTAACTCTAGGGGAA | -0.232
32 | TTAACATGAGTCTCGCTTGAGA | -0.687
33 | TCACACAGTCTTACAAACCTGA | 0.117
34 | TTGAGTTGATAAAAACAACTGT | 0.22
35 | TAGAGTGTCACTATTATTGGCC | 0.27
36 | TTCAGTGTGAATTTCATCTAGG | 0.327
37 | TGCATAACAACATTAACTCTAG | -0.667
38 | TTTAATGATCTGCTGAATGAGA | -0.579
